The values that follow come from PubChem BioAssay (NCATS).

Results filed as inconclusive are left out. Unmarked numbers belong to inactive results. Active and inactive are the calls of the source. The call rests on the fitted dose curve; tested in HEK293 reporter line.
Further: nearly all actives have a fitted effect of over 80% in size.
On the % scale 0 is the no-effect control and ±100 the full control effect.

The first assay in a line: qHTS for Inhibitors of the Functional Ribonucleoprotein Complex (vRNP) of Lassa (LASV) Arenavirus: Viability assay - alamar blue signal for LASV Primary Screen (AID 1347083). The settings on record: cell viability, alamar blue fluorescence (LASV minigenome counter-screen); series mostly up to 57.5 µM; activity change, negative = reduced viability: at the top concentration. In general terms: In qHTS, concentration-response curves come from the screen itself.
In the case of `CCCCCC1Nc2cc(C(F)(F)F)c(S(N)(=O)=O)cc2S(=O)(=O)N1` (stereo not drawn), the “activity change, negative = reduced viability” value was 1.57%.

For `CCCCN1CCCC[C@H]1C(=O)Nc1c(C)cccc1C`, the “activity change, negative = reduced viability” value is -22.9%.

On to `CCC1Nc2cc(Cl)c(S(N)(=O)=O)cc2S(=O)(=O)N1` (stereo not drawn), for which the “activity change, negative = reduced viability” value was 3.37%.

For the molecule `CCCCCCCCNC(C)C(O)c1ccc(SC(C)C)cc1` (stereo not drawn), the “activity change, negative = reduced viability” value was 17.3%.

In the case of `CCOCC(O)COc1ccc(NC(=O)CC[S+](C)C)cc1` (stereo not drawn), the Potency result was “inactive”.

As for `Cl/C(=C\n1cncn1)c1ccc(Cl)cc1Cl`, the “activity change, negative = reduced viability” value is 14.2%.

On to `CCOC(=O)[C@H](CCc1ccccc1)N[C@H]1CCc2ccccc2N(CC(=O)O)C1=O`, for which the Potency result is “inactive”.

Consider `Nc1ccc(S(=O)(=O)Nc2cnc3ccccc3n2)cc1`, for which the “activity change, negative = reduced viability” value was 0.111%.

For `CN1C[C@H](C(=O)N[C@]2(C)O[C@@]3(O)[C@@H]4CCCN4C(=O)[C@H](Cc4ccccc4)N3C2=O)C[C@@H]2c3cccc4[nH]cc(c34)C[C@H]21`, the Potency result is “inactive”.

Consider `Cc1cccc(N(C)C(=S)Oc2ccc3ccccc3c2)c1`, for which the Potency entry was “inactive”.

Consider `NS(=O)(=O)c1ccc(N2CCCCS2(=O)=O)cc1`, for which the “activity change, negative = reduced viability” value was 14.8%.

Take `C[C@H](N)[C@H](O)c1cccc(O)c1`: the “activity change, negative = reduced viability” value was -3.2%.

Turning to `COc1cc2c(cc1OC)-c1cc(=Nc3c(C)cc(C)cc3C)n(C)c(=O)n1CC2`, the Potency result was “inactive”.

Regarding `CCN(CC)CCOCCOC(=O)C1(c2ccccc2)CCCC1`, the Potency result was “inactive”.

With `CC1(c2ccccc2)OC(C(=O)O)=CC1=O` (stereo not drawn), the “activity change, negative = reduced viability” value is -1.07%.

Regarding `COc1ccc(S(=O)(=O)N2c3ccc(Cl)cc3[C@@](O)(c3ccccc3Cl)[C@H]2C(=O)N2CCC[C@@H]2C(N)=O)cc1OC`, the “activity change, negative = reduced viability” value is -3.2%.

`CN(C)CCN(Cc1cccs1)c1ccccn1`: the Potency entry was “inactive”.

On to `CC(Oc1c(Cl)cccc1Cl)C1=NCCN1` (stereo not drawn), for which the “activity change, negative = reduced viability” value was -2.43%.

Consider `COc1cccc(CCc2ccccc2OCC(CN(C)C)OC(=O)CCC(=O)O)c1` (stereo not drawn), for which the “activity change, negative = reduced viability” value is -15%.

Consider `CCOC(=O)NNc1nncc2ccccc12`, for which the “activity change, negative = reduced viability” value is 7.16%.

`CCCC(=O)O[C@]1(C(=O)CCl)[C@@H](C)C[C@H]2[C@@H]3CCC4=CC(=O)C=C[C@]4(C)[C@@]3(F)C(=O)C[C@@]21C`: the “activity change, negative = reduced viability” value was 2.11%.

As for `CN(C)C(=O)Nc1ccc(Cl)c(Cl)c1`, the “activity change, negative = reduced viability” value is 1.08%.

With `CC(=O)Oc1ccc(C2(c3ccc(OC(C)=O)cc3)C(=O)Nc3ccccc32)cc1`, the “activity change, negative = reduced viability” value is -2.18%.

Turning to `C=CCCCCCCCCC(=O)O`, the “activity change, negative = reduced viability” value is -5.62%.

Take `COC(=O)C1=C(C)NC(C)=C(C(=O)OC(C)(C)CN(C)CCC(c2ccccc2)c2ccccc2)C1c1cccc([N+](=O)[O-])c1` (stereo not drawn): the “activity change, negative = reduced viability” value is -9.64%.

On to `CCN(CC)CC1CCCCN1CC(=O)N1c2ccccc2C(=O)Nc2cccnc21` (stereo not drawn), for which the “activity change, negative = reduced viability” value is -0.0304%.

With `OC[C@@H](O)[C@H](O)[C@H](O)[C@@H](O)CO`, the Potency result is “inactive”.

Take `CCOc1ccc(C(=O)OCCN(CC)CC)cc1`: the “activity change, negative = reduced viability” value is 2.69%.

Regarding `Cc1cc(O)c(C)c(C)c1O`, the “activity change, negative = reduced viability” value was -1.44%.

For the molecule `CCCc1nc(C)c2c(=O)[nH]c(-c3cc(S(=O)(=O)N4CCN(CC)CC4)ccc3OCC)nn12`, the Potency result is “inactive”.

`C[N+](C)(C)CCCCCCCCCC[N+](C)(C)C`: the Potency entry is “inactive”.

On to `CN(C)C(=O)Oc1cccc([N+](C)(C)C)c1`, for which the Potency entry was “inactive”.

For `CN1CCN(C2=Nc3ccccc3Sc3ccc(Cl)cc32)CC1`, the “activity change, negative = reduced viability” value is -14.8%.

On to `O=Cc1ccccc1C=O`, for which the “activity change, negative = reduced viability” value was 4.77%.

Regarding `C#C[C@]1(O)CC[C@H]2[C@@H]3CCC4=CC(=O)CC[C@@H]4[C@H]3CC[C@@]21C`, the “activity change, negative = reduced viability” value was 1.95%.

On to `O=C(CCCCCCCCC#CI)Oc1ccccc1`, for which the “activity change, negative = reduced viability” value is 1.38%.

`O=C(OCC(O)CO)c1ccccc1Nc1ccnc2c(C(F)(F)F)cccc12` (stereo not drawn): the “activity change, negative = reduced viability” value was -3.8%.

As to `CC(O)Cn1cnc2c1c(=O)n(C)c(=O)n2C` (stereo not drawn), the “activity change, negative = reduced viability” value is 3.58%.

For the molecule `O=C(O)CCC(=O)Nc1ccc(S(=O)(=O)Nc2nccs2)cc1`, the “activity change, negative = reduced viability” value was 18.8%.

The next assay can be described thus: qHTS for Inhibitors of the Functional Ribonucleoprotein Complex (vRNP) of Lymphocytic Choriomeningitis Arenaviruses (LCMV): Viability assay - alamar blue signal for LCMV Primary Screen (AID 1347085). The settings on record: alamar blue viability counter-screen, LCMV vRNP screen cells; series mostly up to 57.5 µM; activity change, negative = lower viability: at the top concentration.
As for `CCCCCC1Nc2cc(C(F)(F)F)c(S(N)(=O)=O)cc2S(=O)(=O)N1` (stereo not drawn), the “activity change, negative = lower viability” value is -0.113%.

Regarding `CCCCN1CCCC[C@H]1C(=O)Nc1c(C)cccc1C`, the “activity change, negative = lower viability” value is -31.9%.

Turning to `CCC1Nc2cc(Cl)c(S(N)(=O)=O)cc2S(=O)(=O)N1` (stereo not drawn), the “activity change, negative = lower viability” value was 3.33%.

For the molecule `CCCCCCCCNC(C)C(O)c1ccc(SC(C)C)cc1` (stereo not drawn), the “activity change, negative = lower viability” value was 3.18%.

`CCOCC(O)COc1ccc(NC(=O)CC[S+](C)C)cc1` (stereo not drawn): the Potency entry is “inactive”.

`Cl/C(=C\n1cncn1)c1ccc(Cl)cc1Cl`: the “activity change, negative = lower viability” value is -38.8%.

For `CCOC(=O)[C@H](CCc1ccccc1)N[C@H]1CCc2ccccc2N(CC(=O)O)C1=O`, the Potency entry was “inactive”.

For the molecule `Nc1ccc(S(=O)(=O)Nc2cnc3ccccc3n2)cc1`, the “activity change, negative = lower viability” value was 0.922%.

In the case of `CN1C[C@H](C(=O)N[C@]2(C)O[C@@]3(O)[C@@H]4CCCN4C(=O)[C@H](Cc4ccccc4)N3C2=O)C[C@@H]2c3cccc4[nH]cc(c34)C[C@H]21`, the Potency result was “inactive”.

For the molecule `Cc1cccc(N(C)C(=S)Oc2ccc3ccccc3c2)c1`, the “activity change, negative = lower viability” value is -0.718%.

For `NS(=O)(=O)c1ccc(N2CCCCS2(=O)=O)cc1`, the “activity change, negative = lower viability” value was 14.1%.

For `C[C@H](N)[C@H](O)c1cccc(O)c1`, the “activity change, negative = lower viability” value is 8.3%.

For the molecule `COc1cc2c(cc1OC)-c1cc(=Nc3c(C)cc(C)cc3C)n(C)c(=O)n1CC2`, the “activity change, negative = lower viability” value is 9.11%.

Consider `CCN(CC)CCOCCOC(=O)C1(c2ccccc2)CCCC1`, for which the Potency entry was “inactive”.

With `CC1(c2ccccc2)OC(C(=O)O)=CC1=O` (stereo not drawn), the “activity change, negative = lower viability” value is -0.619%.

Regarding `COc1ccc(S(=O)(=O)N2c3ccc(Cl)cc3[C@@](O)(c3ccccc3Cl)[C@H]2C(=O)N2CCC[C@@H]2C(N)=O)cc1OC`, the “activity change, negative = lower viability” value is -3.21%.

In the case of `CN(C)CCN(Cc1cccs1)c1ccccn1`, the Potency result is “inactive”.

`CC(Oc1c(Cl)cccc1Cl)C1=NCCN1` (stereo not drawn): the “activity change, negative = lower viability” value was -0.164%.

As for `COc1cccc(CCc2ccccc2OCC(CN(C)C)OC(=O)CCC(=O)O)c1` (stereo not drawn), the “activity change, negative = lower viability” value was -16.6%.

For `CCOC(=O)NNc1nncc2ccccc12`, the “activity change, negative = lower viability” value is 0.76%.

As for `CCCC(=O)O[C@]1(C(=O)CCl)[C@@H](C)C[C@H]2[C@@H]3CCC4=CC(=O)C=C[C@]4(C)[C@@]3(F)C(=O)C[C@@]21C`, the “activity change, negative = lower viability” value is 36.5%.

With `CN(C)C(=O)Nc1ccc(Cl)c(Cl)c1`, the “activity change, negative = lower viability” value was -0.728%.

On to `CC(=O)Oc1ccc(C2(c3ccc(OC(C)=O)cc3)C(=O)Nc3ccccc32)cc1`, for which the “activity change, negative = lower viability” value is -0.0373%.

As to `C=CCCCCCCCCC(=O)O`, the “activity change, negative = lower viability” value was -3.9%.

As to `COC(=O)C1=C(C)NC(C)=C(C(=O)OC(C)(C)CN(C)CCC(c2ccccc2)c2ccccc2)C1c1cccc([N+](=O)[O-])c1` (stereo not drawn), the “activity change, negative = lower viability” value is -35.9%.

`CCN(CC)CC1CCCCN1CC(=O)N1c2ccccc2C(=O)Nc2cccnc21` (stereo not drawn): the “activity change, negative = lower viability” value is 10.6%.

In the case of `OC[C@@H](O)[C@H](O)[C@H](O)[C@@H](O)CO`, the Potency result was “inactive”.

As to `CCOc1ccc(C(=O)OCCN(CC)CC)cc1`, the “activity change, negative = lower viability” value is 11.1%.

Consider `Cc1cc(O)c(C)c(C)c1O`, for which the “activity change, negative = lower viability” value is 1.28%.

Consider `CCCc1nc(C)c2c(=O)[nH]c(-c3cc(S(=O)(=O)N4CCN(CC)CC4)ccc3OCC)nn12`, for which the Potency entry was “inactive”.

`C[N+](C)(C)CCCCCCCCCC[N+](C)(C)C`: the Potency result was “inactive”.

For the molecule `CN(C)C(=O)Oc1cccc([N+](C)(C)C)c1`, the Potency result was “inactive”.

Regarding `CN1CCN(C2=Nc3ccccc3Sc3ccc(Cl)cc32)CC1`, the “activity change, negative = lower viability” value was 0.528%.

As to `O=Cc1ccccc1C=O`, the “activity change, negative = lower viability” value was -2.67%.

`C#C[C@]1(O)CC[C@H]2[C@@H]3CCC4=CC(=O)CC[C@@H]4[C@H]3CC[C@@]21C`: the “activity change, negative = lower viability” value was 2.7%.

Regarding `O=C(CCCCCCCCC#CI)Oc1ccccc1`, the “activity change, negative = lower viability” value was -9.47%.

As to `O=C(OCC(O)CO)c1ccccc1Nc1ccnc2c(C(F)(F)F)cccc12` (stereo not drawn), the “activity change, negative = lower viability” value was -3.79%.

In the case of `CC(O)Cn1cnc2c1c(=O)n(C)c(=O)n2C` (stereo not drawn), the “activity change, negative = lower viability” value is 3.21%.

Regarding `O=C(O)CCC(=O)Nc1ccc(S(=O)(=O)Nc2nccs2)cc1`, the “activity change, negative = lower viability” value was 21.6%.
